{"source": "PubChem BioAssay (NCATS)", "note": "Results filed as inconclusive are left out. A number with no mark means an inactive call. Activity calls are given as the source filed them. Calls come from the whole dose curve; as a rule, active = well fitted inhibition curve with a large enough effect; inconclusive = small, poorly fitted or top-dose-only effect; inactive = no such curve, though single readings can be large or run the other way. % is set by controls: 0 for no effect and ±100 for the full control effect; potency is the fitted concentration of half-maximal effect.", "data": [{"assay": "Primary qHTS for small molecule stabilizers of the endoplasmic reticulum resident proteome: Secreted ER Calcium Modulated Protein (SERCaMP) assay (AID 1508630)", "conditions": "SH-SY5Y GLuc-SERCaMP (Gaussia luciferase released on ER calcium loss) secretion, thapsigargin, luminescence; series mostly up to 38.4 µM; activity change, negative = inhibition: at the top concentration", "in_short": "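GLuc-SERCaMP-expressing SH-SY5Y cells, pretreated 16 h with compound, are challenged with thapsigargin to empty ER calcium stores; after 4 h, coelenterazine is added directly to the medium and luminescence is imaged.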", "values": [{"smiles": "C#C[C@]1(O)CC[C@H]2[C@H]3CCc4cc(OC)ccc4[C@H]3CC[C@@]21C", "activity change, negative = inhibition": "56.1%"}, {"smiles": "CN(CC=CC#CC(C)(C)C)Cc1cccc2ccccc12", "activity change, negative = inhibition": "-8.65%"}, {"smiles": "CN(C(Cc1ccc(OS(=O)(=O)c2cccc3cnccc23)cc1)C(=O)N1CCN(c2ccccc2)CC1)S(=O)(=O)c1cccc2cnccc12", "note": "(centres undefined)", "Potency": "11.9 µM (active)"}, {"smiles": "C[C@@H]1O[C@@H](O[C@H]2CC[C@@]3(C)[C@H](CC[C@@H]4[C@H]3C[C@@H](O)[C@]3(C)[C@@H](C5=CC(=O)OC5)CC[C@]43O)C2)C[C@H](O)[C@@H]1O[C@H]1C[C@H](O)[C@H](O[C@H]2C[C@H](O)[C@@H](O)[C@@H](C)O2)[C@H](C)O1", "note": "(stereo in doubt)", "activity change, negative = inhibition": "57.7% [at 76.3 µM]"}, {"smiles": "CC1(C)C(N(O)C(=O)Nc2ccc(Cl)cc2)N(c2ccc(Cl)cc2)C(=O)N1CC(=O)NN=CC=Cc1ccc([N+](=O)[O-])o1", "note": "(centres undefined)", "activity change, negative = inhibition": "-27.5%"}, {"smiles": "O=C1C(CCC(O)c2ccc(F)cc2)C(c2ccc(O)cc2)N1c1ccc(F)cc1", "note": "(centres undefined)", "activity change, negative = inhibition": "-35%"}, {"smiles": "CCC[C@@H](NC(=O)[C@@H]1[C@H]2CCC[C@@H]2CN1C(=O)[C@@H](NC(=O)[C@@H](NC(=O)c1cnccn1)C1CCCCC1)C(C)(C)C)C(=O)C(=O)NC1CC1", "activity change, negative = inhibition": "-55.6%"}, {"smiles": "CCOC(=O)[C@H]1O[C@H]1C(=O)N[C@@H](CC(C)C)C(=O)NCCC(C)C", "activity change, negative = inhibition": "63.7%"}, {"smiles": "CC[C@H]1OC(=O)[C@H](C)[C@@H](O[C@H]2C[C@@](C)(OC)[C@@H](O)[C@H](C)O2)[C@H](C)[C@@H](O[C@@H]2O[C@H](C)C[C@H](N(C)C)[C@H]2O)[C@](C)(O)C[C@H](C)C(=NOCOCCOC)[C@H](C)[C@@H](O)[C@]1(C)O", "activity change, negative = inhibition": "36.7%"}]}]}
